Experimental data from PubChem BioAssay (EPA / NIEHS).
Values joined by “and” are separate entries in the source; they are usually repeats but may differ in a detail not shown here. Equal values may be shown once. Inconclusive results are not listed. Some structures have more than one record in an assay (separate samples or runs), and their calls can disagree. Active and inactive are the calls of the source. The calls were made as follows: active = hit-call score of the fitted dose curve at least 0.9, where 1 is the maximum; inconclusive = response in the unintended direction; inactive = score below 0.9.

Legend:
[1] = tested on: turtle Estrogen Receptor (ERa), gene 101933533; experiment: ATG_trERa_XSP2: Attagene TRANS-FACTORIAL Multi-Species (XSP2) HepG2 Assay for turtle Estrogen Receptor (ERa) (AID 2283812);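 also: human HepG2 liver cells transiently expressing turtle ERa-Gal4 chimeric receptor; actives raise reporter signal above DMSO so AC50 reflects agonist activity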
Outline: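 HepG2 cells transiently transfected with GAL4-UAS reporter units expressing turtle ERa-Gal4 chimera. Reporter mRNA measured after 24 h dosing by RT-PCR, fluorescent labelling and capillary electrophoresis; gain of signal fitted versus DMSO.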

[2] = biological target: Estrogen receptor beta (Homo sapiens) (UniProt Q92731); experiment: ATG_hERb_XSP2: Attagene TRANS-FACTORIAL Multi-Species (XSP2) HepG2 Assay for human Estrogen Receptor (ERb) (AID 2283813);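 also: actives raise reporter mRNA above DMSO so AC50 reflects agonist induction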
Outline: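 HepG2 cells transiently transfected with GAL4-UAS reporter units and chimeric human ERb-Gal4, 24 h exposure. Reporter mRNA quantified by RT-PCR with FAM labelling, HpaI digestion and capillary electrophoresis; gain of signal versus DMSO.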

[3] = biological target: GAL4 Transcription Factor (Internal Marker), GAL4 (gene 855828) (UniProt P04386); experiment: ATG_GAL4_XSP2: Attagene TRANS-FACTORIAL Multi-Species (XSP2) HepG2 Assay for GAL4 Transcription Factor (Internal Marker) (AID 2283814);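 also: GAL4 reporter mRNA background control in MRTU transfected cells not a receptor target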
Outline: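 HepG2 cells transiently transfected with GAL4-UAS reporter units, stimulated with 3 nM 6-alpha-fluorotestosterone plus 1.5 nM norgestrel, dosed 24 h. Reporter mRNA by RT-PCR/capillary electrophoresis; gain-of-signal fit versus DMSO, background control.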

[4] = biological target: zebrafish Estrogen Receptor (ER1), esr1 (gene 259252) (UniProt P57717); experiment: ATG_zfER1_XSP2: Attagene TRANS-FACTORIAL Multi-Species (XSP2) HepG2 Assay for zebrafish Estrogen Receptor (ER1) (AID 2283816)
Experimental: ATG_XSP2_multi-species_TRANS is a cell-based, multiplexed assay created by modifying the existing Attagene TRANS-FACTORIAL system to include a panel of nuclear receptors from some or all the following species: human (Homo sapiens), mouse (Mus musculus), frog (Xenopus laevis), zebrafish (Danio rerio), chicken (Gallus gallus), and turtle (Chrysemys picta). The ECOTOX-FACTORIAL format uses HepG2, a human liver cell line, with measurements taken at 24 hours after chemical dosing in a 24-well plate. Xsp2 included 3 nM 6-alpha-fluorotestosterone and 1.5 nM norgestrel to stimulate the androgen receptor.ATG_zfER1_XSP2 is one of 29 assay components measured or calculated from the ATG_XSP2_multi-species_TRANS assay. It is designed to make measurements of mRNA induction, a form of inducible reporter, as detected with fluorescence intensity signals by Reverse transcription polymerase chain reaction (RT-PCR) and Capillary electrophoresis technology.The assay endpoint ATG_zfER1_XSP2 was analyzed in the positive analysis fitting direction relative to DMSO as the negative control and baseline of activity. Using a type of inducible reporter, measures of mRNA for gain-of-signal activity can be used to understand the reporter gene at the transcription factor-level as they relate to the gene ER. Furthermore, this assay endpoint can be referred to as a primary readout, because this assay has produced multiple assay endpoints where this one serves a reporter gene function. To generalize the intended target to other relatable targets, this assay endpoint is annotated to the nuclear receptor intended target family, where the subfamily is steroidal.
Human liver HepG2 cells are transiently transfected with multiple reporter transcription units (MRTUs) in 6-well plates using FuGene 6 reagent (Roche; 3 ml FuGene/1 mg DNA). The MRTU constructs are regulated by a cis-regulating element (promoter). […] A major difference between the CIS and TRANS system is that in CIS activities of endogenous TFs are measured, whereas the TRANS assay evaluates changes in activities of exogenous, chimeric NR-Gal4 proteins. […] At the end of 24 hour incubation, total RNA was isolated using TriZol reagent (Invitrogen). The isolated RNA is then reverse-transcribed using oligo(dT) primer and Mo-MLV reverse transcriptase (Invitrogen) with DNAse I (Ambion) treatment for 30 min. The one-tenth of the produced cDNA was amplified by PCR using Taq DNA polymerase (Invitrogen) and two reporter sequence-specific primers. The PCR products were fluorescently labeled by primer extension with 6-arboxyfluorescein (6-FAM) 5'-labeled reporter sequence-specific primer (2 min at 95 C, 20 s at 68 C and 10 min at 72 C) and these products were digested with 5U of HpaI (New England Biolabs) for 2h at 37 C. The fragments were purified using Qiaquick PCR columns (Qiagen), analyzed on an ABI 3130xL genetic analyzer (Applied Biosystems) with peak positions identified by using a set of X-rhodamine (ROX)-labeled MapMarker1000 molecular weight standards (BioVentures). The raw capillary electrophoresis data was processed using Attagraph software (Attagene).

[5] = biological target: chicken Estrogen Receptor (ERa), ESR1 (gene 396099) (UniProt P06212); experiment: ATG_chERa_XSP2: Attagene TRANS-FACTORIAL Multi-Species (XSP2) HepG2 Assay for chicken Estrogen Receptor (ERa) (AID 2283817);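 also: actives raise reporter signal above DMSO so AC50 reflects ER activation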
Outline: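 Transient MRTU transfection of HepG2 → 24 h chemical dosing → TriZol RNA, oligo(dT) RT → PCR, 6-FAM primer extension, HpaI digest → CE quantitation of chicken ERa-Gal4-driven reporter mRNA. Positive direction vs DMSO.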

[6] = tested on: zebrafish Estrogen Receptor (ER2a), gene 317734; experiment: ATG_zfER2a_XSP2: Attagene TRANS-FACTORIAL Multi-Species (XSP2) HepG2 Assay for zebrafish Estrogen Receptor (ER2a) (AID 2283818);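 also: hits raise reporter mRNA so AC50 reflects activation of zebrafish ER2a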
Outline: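 HepG2 cells transiently transfected with GAL4-UAS reporter units and chimeric zebrafish ER2a-Gal4, exposed 24 h; medium contains 3 nM 6-alpha-fluorotestosterone and 1.5 nM norgestrel. Reporter mRNA quantified by RT-PCR, HpaI digestion, capillary electrophoresis; gain versus DMSO.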

[7] = tested on: frog Estrogen Receptor (ER), gene 398734; experiment: ATG_frER1_XSP2: Attagene TRANS-FACTORIAL Multi-Species (XSP2) HepG2 Assay for frog Estrogen Receptor (ER) (AID 2283821);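 also: hits raise reporter mRNA above DMSO baseline so potency means agonist or activator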
Outline: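 Steps: transfect HepG2 with multiple reporter transcription units; treat with chemical for 24 h; isolate RNA, reverse-transcribe, PCR-amplify, label with 6-FAM, digest with HpaI; resolve fragments by capillary electrophoresis. Signal is scored against DMSO.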

[8] = ATG_M_19_XSP2: Attagene TRANS-FACTORIAL Multi-Species (XSP2) HepG2 Assay for M32 Transcription Factor (Internal Marker) (AID 2283822)
Outline: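 Internal background marker in a multi-species nuclear receptor TRANS panel: transfected HepG2 cells exposed 24 h, with 3 nM 6-alpha-fluorotestosterone and 1.5 nM norgestrel present. Readout is RT-PCR of reporter transcripts resolved by capillary electrophoresis, gain-of-signal versus DMSO.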

[9] = tested on: turtle Androgen Receptor (AR), gene 101947425; experiment: ATG_trAR_XSP2: Attagene TRANS-FACTORIAL Multi-Species (XSP2) HepG2 Assay for turtle Androgen Receptor (AR) (AID 2283815);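 as to AC50: potency for gain of reporter signal meaning activation above DMSO baseline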
Outline: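 HepG2 cells transiently transfected with GAL4-UAS reporter units for chimeric NR-Gal4 receptors; 24 h dosing in presence of 3 nM 6-alpha-fluorotestosterone and 1.5 nM norgestrel. Reporter mRNA by RT-PCR and capillary electrophoresis, gain of signal versus DMSO.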

[10] = tested on: chicken Androgen Receptor (AR), gene 422165; experiment: ATG_chAR_XSP2: Attagene TRANS-FACTORIAL Multi-Species (XSP2) HepG2 Assay for chicken Androgen Receptor (AR) (AID 2283819);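 also: hits raise reporter mRNA above DMSO so potency is for activation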
Outline: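 HepG2 cells transiently transfected with chicken AR–GAL4 chimeric reporter constructs, stimulated with 3 nM 6-alpha-fluorotestosterone plus 1.5 nM norgestrel, dosed 24 h. Reporter mRNA quantified by RT-PCR and capillary electrophoresis; gain of signal fitted versus DMSO.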

Measured: AC50

GAL4 Transcription Factor (Internal Marker), GAL4 (gene 855828), sequence (P04386 whole entry, looked up, the tested form may be a part): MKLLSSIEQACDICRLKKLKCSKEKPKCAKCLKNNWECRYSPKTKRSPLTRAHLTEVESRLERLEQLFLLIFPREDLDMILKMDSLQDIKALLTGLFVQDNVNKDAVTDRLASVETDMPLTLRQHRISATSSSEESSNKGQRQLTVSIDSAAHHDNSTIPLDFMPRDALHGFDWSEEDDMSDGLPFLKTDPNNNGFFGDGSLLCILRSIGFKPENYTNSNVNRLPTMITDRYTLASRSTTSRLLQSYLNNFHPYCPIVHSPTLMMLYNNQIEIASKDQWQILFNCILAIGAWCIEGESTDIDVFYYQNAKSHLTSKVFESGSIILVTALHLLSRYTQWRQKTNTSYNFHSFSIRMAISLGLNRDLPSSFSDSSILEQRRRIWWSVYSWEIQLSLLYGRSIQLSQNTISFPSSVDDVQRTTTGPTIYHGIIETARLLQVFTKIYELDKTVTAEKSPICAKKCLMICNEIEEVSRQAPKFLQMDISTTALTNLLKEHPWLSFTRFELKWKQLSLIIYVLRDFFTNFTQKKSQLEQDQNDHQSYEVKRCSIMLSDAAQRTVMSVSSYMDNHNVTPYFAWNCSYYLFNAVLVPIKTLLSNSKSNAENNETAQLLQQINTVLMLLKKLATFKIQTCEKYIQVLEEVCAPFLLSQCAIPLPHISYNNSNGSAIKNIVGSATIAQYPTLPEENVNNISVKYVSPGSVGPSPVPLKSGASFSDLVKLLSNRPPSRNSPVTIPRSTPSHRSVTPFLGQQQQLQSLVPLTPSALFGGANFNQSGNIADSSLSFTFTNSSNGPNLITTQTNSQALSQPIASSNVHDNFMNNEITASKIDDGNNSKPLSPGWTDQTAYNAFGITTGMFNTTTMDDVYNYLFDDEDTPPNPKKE
chicken Estrogen Receptor (ERa), ESR1 (gene 396099), sequence (P06212 whole entry, looked up, the tested form may be a part): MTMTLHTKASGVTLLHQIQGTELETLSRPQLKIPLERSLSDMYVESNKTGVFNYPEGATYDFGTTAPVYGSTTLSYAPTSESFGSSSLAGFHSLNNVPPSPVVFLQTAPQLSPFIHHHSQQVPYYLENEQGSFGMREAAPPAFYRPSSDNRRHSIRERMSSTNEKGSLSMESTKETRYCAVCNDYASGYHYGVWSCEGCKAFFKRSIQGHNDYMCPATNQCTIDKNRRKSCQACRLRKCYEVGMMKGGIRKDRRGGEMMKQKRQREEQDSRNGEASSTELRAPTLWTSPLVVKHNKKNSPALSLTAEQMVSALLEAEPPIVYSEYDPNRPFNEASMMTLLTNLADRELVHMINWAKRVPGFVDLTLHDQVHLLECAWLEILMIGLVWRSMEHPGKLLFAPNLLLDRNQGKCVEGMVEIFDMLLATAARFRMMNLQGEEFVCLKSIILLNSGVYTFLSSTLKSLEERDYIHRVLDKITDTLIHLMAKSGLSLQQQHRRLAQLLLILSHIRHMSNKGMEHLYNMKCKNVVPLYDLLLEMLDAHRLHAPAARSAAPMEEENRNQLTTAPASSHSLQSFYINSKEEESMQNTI
zebrafish Estrogen Receptor (ER1), esr1 (gene 259252), sequence (P57717 whole entry, looked up): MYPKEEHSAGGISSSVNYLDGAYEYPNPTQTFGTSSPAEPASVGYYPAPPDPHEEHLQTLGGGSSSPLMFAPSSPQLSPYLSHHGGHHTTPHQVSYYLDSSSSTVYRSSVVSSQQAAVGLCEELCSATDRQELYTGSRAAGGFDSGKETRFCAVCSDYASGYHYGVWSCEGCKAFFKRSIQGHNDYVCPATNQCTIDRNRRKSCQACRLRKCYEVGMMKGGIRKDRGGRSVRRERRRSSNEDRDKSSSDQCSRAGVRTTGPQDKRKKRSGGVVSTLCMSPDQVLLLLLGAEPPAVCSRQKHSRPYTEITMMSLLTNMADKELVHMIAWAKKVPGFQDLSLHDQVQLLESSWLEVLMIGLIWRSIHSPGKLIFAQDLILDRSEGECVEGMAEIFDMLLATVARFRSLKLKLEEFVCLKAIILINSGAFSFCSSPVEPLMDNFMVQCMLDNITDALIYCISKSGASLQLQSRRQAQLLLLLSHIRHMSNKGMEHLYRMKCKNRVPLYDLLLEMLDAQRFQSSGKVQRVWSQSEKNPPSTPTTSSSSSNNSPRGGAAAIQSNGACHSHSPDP
Estrogen receptor beta (Homo sapiens), sequence (Q92731 whole entry, looked up, the tested form may be a part): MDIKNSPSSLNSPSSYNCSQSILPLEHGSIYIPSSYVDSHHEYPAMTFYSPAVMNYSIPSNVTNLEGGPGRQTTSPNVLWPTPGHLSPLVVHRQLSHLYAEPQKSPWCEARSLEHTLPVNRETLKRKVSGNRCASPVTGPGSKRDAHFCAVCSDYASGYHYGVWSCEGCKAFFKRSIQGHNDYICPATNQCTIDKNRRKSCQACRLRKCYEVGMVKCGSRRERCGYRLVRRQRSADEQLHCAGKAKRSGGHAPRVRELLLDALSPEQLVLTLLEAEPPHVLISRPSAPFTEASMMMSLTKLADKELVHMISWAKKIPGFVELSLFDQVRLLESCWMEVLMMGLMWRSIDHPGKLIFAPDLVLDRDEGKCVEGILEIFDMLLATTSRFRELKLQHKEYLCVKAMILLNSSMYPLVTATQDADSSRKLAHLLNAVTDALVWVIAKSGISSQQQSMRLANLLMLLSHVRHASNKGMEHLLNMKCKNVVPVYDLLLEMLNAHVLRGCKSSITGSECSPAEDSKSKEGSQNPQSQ

COc1ccc(C(=O)c2ccccc2)c(O)c1
active: [1] 4.74 µM and 26.3 µM | [2] 26.8 µM | [4] 11 µM and 16.7 µM | [5] 6.73 µM | [6] 9.9 µM | [7] 5.07 µM and 26 µM
inactive: [2] | [3] | [5]

Oc1ccccc1Cc1ccccc1O
active: [1] 26.9 µM | [2] 8.23 µM and 7.6 µM | [4] 58.4 µM and 100 µM | [5] 7.64 µM | [6] 27.3 µM and 8.24 µM | [7] 26.5 µM and 7.86 µM
inactive: [1] | [3] | [5] | [8]

CC(CCC(=O)O)(c1ccc(O)cc1)c1ccc(O)cc1
active: [4] 134 µM | [6] 46.6 µM and 34.7 µM
inactive: [1] | [2] | [3] | [9] | [4] | [5] | [10] | [7]

C=C1C[C@H]2[C@@H]3C=C(C)C4=CC(=O)CC[C@]4(C)[C@H]3CC[C@]2(C)[C@@]1(OC(C)=O)C(C)=O
inactive: [3] | [4] | [6] | [7] | [8]

CCCCCCCCCCCCc1ccc(O)cc1
inactive: [2] | [3] | [6]
active: [1] 327 nM and 57.8 nM | [4] 0.47 µM | [5] 526 nM and 135 nM | [7] 274 nM and 44 nM

Oc1ccc(-c2ccccc2)c(Cl)c1
active: [1] 4.73 µM and 2.56 µM | [2] 8.87 µM and 8.92 µM | [4] 17.3 µM and 20.1 µM | [5] 5.68 µM and 2.43 µM | [6] 4.34 µM and 9.01 µM
inactive: [7] | [8]

O=C(O)/C=C/c1ccccc1
inactive: [1] | [5] | [6]
active: [7] 31.6 µM

N#Cc1ccc(C2CCCc3cncn32)cc1 (stereo not given)
active: [7] 50 µM
inactive: [1] | [4] | [6] | [10]

CC(C)(C)NC(=O)[C@H]1CC[C@H]2[C@@H]3CC[C@H]4NC(=O)C=C[C@]4(C)[C@H]3CC[C@]12C
active: [6] 142 µM
inactive: [1] | [3] | [5] | [7]

COc1ccc(-c2coc3cc(O)cc(O)c3c2=O)cc1
active: [1] 1.27 µM and 161 nM | [2] 83.6 nM and 65.3 nM | [9] 1.81 µM | [4] 4.02 µM and 458 nM | [5] 1.24 µM and 200 nM | [6] 260 nM and 38 nM | [10] 10 µM and 6.25 µM | [7] 1.07 µM and 98.3 nM
